IL1B secr inh: inhibitors of inflammasome signaling (IL-1 beta secretion); THP-1 LPS/ATP IL-1B secretion, AlphaLISA, 16 h; hits give low values; activity change, % at 57.5 µM; actives 4.7% (n = 360,000); in the data active means activity change below about -50%; inconclusive means mostly about -30% to -49%
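THP-1 cells pretreated 1 hr with compounds (up to 57.5 uM final), then stimulated with LPS (250 ng/mL final) plus ATP (1.25 mM final); secreted IL-1B measured by AlphaLISA after 16 hr, decreased signal indicating inhibition.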
HT1080 IDH1KD tx: toxicity to HT-1080 IDH1 knockdown cells (counter line) | HT-1080 IDH1 knockdown viability, ATP luminescence, 48 h | Potency, µM (series often up to 46.1 µM), usual class: cytotoxic | actives 2% (n = 360,000)
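Assay cells: HT-1080 with IDH1 knockdown, 750 per well, RPMI/5% FBS. Exposure: 48 h at 37 °C following 2 h pre-incubation. Read: CellTiter-Glo luminescence; fitted concentration-response, curve class assigned.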
TDP1 cell CPT: growth inhibition of DT40 Tdp1-/-;hTDP1 cells with camptothecin (screen for TDP1 inhibitors). actives 12% (n = 420,000). chicken DT40 Tdp1-/-;hTDP1 cells + 20 nM CPT, ATP luminescence, 48 h. Potency, µM (highest dose often 46.2 µM), most hits filed as inhibitors; further: nearly all actives have a fitted effect of over 55% in size
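Chicken DT40 Tdp1-/- cells complemented with human TDP1, 400 cells/well, exposed to compounds plus 20 nM camptothecin for at least 48 h at 37 C; viability read as ATP content by CellTiter-Glo luminescence.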
DT40 TDP1 no CPT: qHTS for Inhibitors of human tyrosyl-DNA phosphodiesterase 1 (TDP1): qHTS in cells in absence of CPT; Potency, µM (top dose mostly 46.2 µM), usual class: inhibitors; DT40 Tdp1-/- hTDP1 cells, no CPT, ATP luminescence, 48 h; actives 15% (n = 420,000); further: nearly all actives have a fitted effect of over 55% in size
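DT40 Tdp1-/-;hTDP1 cells, no CPT (DMSO vehicle only), 400 cells/well; compounds pin-transferred; ≥48 hr, 37 °C; CellTiter-Glo 30 min RT dark, luminescence read.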
HT1080-NT tox: kills 2HG-producing HT-1080-NT fibrosarcoma cells; HT-1080-NT fibrosarcoma viability, CellTiter-Glo ATP luminescence, 48 h; actives 1.6% (n = 360,000); Potency, µM (highest dose often 46.1 µM), most hits filed as cytotoxic; AID 686970;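 further: NT is the 2HG producing partner of a matched IDH1 knockdown line; nearly all actives have a fitted effect of over 55% in size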
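A 48-hour cytotoxicity screen used HT-1080-NT cells plated 2 hours before compound delivery. ATP-based CellTiter-Glo luminescence measured viability, normalized to DMSO and no-cell controls.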
A number is an active result; 0 = inactive; ? = inconclusive; - = no result shown; [ ] = remark or other dose. Only some compounds are listed: those with a hit (about 19% of all), similar ones and a draw of the others. Unless noted, the call rests on the fitted dose curve; in most records, active means well fitted curve in the direction sought with a large enough effect; inconclusive means small, poorly fitted or top-dose-only effect, or another doubt; inactive means no such curve, though single readings can be large; an effect the other way counts as inactive or inconclusive.

SMILES	IL1B secr inh	HT1080 IDH1KD tx	TDP1 cell CPT	DT40 TDP1 no CPT	HT1080-NT tox
COC(=O)C1=C(C)NC(=O)/C1=C\c1cc(C)n(-c2cccc(C)c2)c1C	?	0	?	16.4µM	0
COCCn1nnnc1C(c1ccccc1)N1CCN(Cc2ccc3c(c2)OCO3)CC1 (stereo not drawn)	0	0	0	?	0
O=C(CCNC(=O)c1ccccc1Cl)Nc1ccccc1N1CCCC1	0	0	0	0	0
CCC12CN3CC(C)(CN(C1)C3c1ccccc1C)C2=O (stereo not drawn)	-	-	0	0	-
COc1ccc(S(=O)(=O)N2CCCC(C(=O)NCc3ccccc3)C2)cc1 (stereo not drawn)	0	0	0	0	0
COCCn1c(SCC(=O)Nc2ccc(F)c(Cl)c2)nc2c(oc3ccccc32)c1=O	-	-	5.17µM	?	-
Cc1ccc(CNc2nc3cc(-c4ccccc4C)sc3c(=O)n2C)c(C)c1	0	?	?	?	?
CCOc1ccc(-n2cc(-c3ccccc3)c3c(NCc4ccc(F)cc4)ncnc32)cc1	-	-	18µM	12µM	-
COc1ccc(-c2c(C)c3ccc(O)c(CN4CCCCC4)c3oc2=O)cc1OC	-	-	0	0	-
COc1ccc(CNC(=O)CC23CC4CC(CC(C4)C2)C3)cc1OC	0	0	?	0	0
CCN1CCN(S(=O)(=O)c2ccc(Cl)c(C(=O)N(C)Cc3ccc(Cl)cc3Cl)c2)CC1	0	0	?	23µM	0
COc1ccccc1CNC(=O)CCc1c(C)nc2c(c(C)nn2-c2ccc(C)c(C)c2)c1C	-	-	0	0	-
CC(C)(C(=O)N1CCC1(C)C(=O)NS(=O)(=O)c1cccc(Cl)c1)c1ccccc1 (stereo not drawn)	0	0	0	0	0
Cc1cc(C)cc(NC(=O)Nc2ccccc2N2CCCCC2)c1	-74.0	0	?	16.4µM	0
COc1ccccc1N1CCN(C(=O)c2cc3cc(C)ccc3[nH]2)CC1	0	?	?	?	0
Cc1ccc(C2=CC(c3ccccc3)n3ncnc3N2)cc1 (stereo not drawn)	0	0	?	?	0
CSc1nc(C(=O)NCc2nc(-c3cccc(NC(=O)c4ccccn4)c3)oc2C)cs1	-	-	0[9.04 µM]	?	-
CCOC(=O)[C@@H]1[C@H]2COc3ccccc3[C@@H]2N2C(=O)N(c3ccc(C(F)(F)F)cc3)C(=O)[C@@]12C	0	0	13µM	23µM	0
Cc1cc(C(=O)COC(=O)c2ccc(O)cc2)c(C)n1CC1CCCO1 (stereo not drawn)	0	0	0	0	0
CCSc1nc(-c2ccccc2OC)nc2c1Cc1c(CO)cnc(C)c1O2	-	-	8.2µM	8.2µM	-
C/C(=N\NC(=O)c1[nH]c2c([N+](=O)[O-])cc(C)cc2c1-c1ccccc1)c1cccnc1	0	0	25.9µM	14.6µM	0
O=S(=O)(c1ccccc1)N(Cc1nc(-c2ccccc2)no1)C1CCCCC1	0	0[9.24 µM]	?	21µM	0
COc1cccc(CNC(=O)CCS(=O)(=O)c2ccccc2Cl)c1	0	0	0	0	0
O=C(c1cc2cc(F)ccc2[nH]1)N1CCN(C(=O)c2ccco2)CC1	0	0	?	21µM	0
N#C/C(=C\c1ccc(N2CCCCC2)o1)C(=O)Nc1cccc(Br)c1	?	0	?	7.3µM	0
SMILES	IL1B secr inh	HT1080 IDH1KD tx	TDP1 cell CPT	DT40 TDP1 no CPT	HT1080-NT tox
CC(C)c1ccc(C2N=C(N)Nc3nc4ccccc4n32)cc1 (stereo not drawn)	-	-	?	0	-
CC(=O)c1cccc(NC(=O)c2ccc3c(=O)n4c(nc3c2)CCCCC4)c1	0	0	?	?	0
CCN(CC)CCNCC(O)(c1ccc(Cl)cc1)c1ccc(Cl)cc1	-86.6	20.6µM	?	16.4µM	20.6µM
O=C(Nc1cnns1)Oc1ccccc1	0	0	0	0	0
COc1ccc(N2C(=O)CC(Sc3nc(C)c4c(n3)CCCC4)C2=O)cc1 (stereo not drawn)	0	?	18.4µM	23.1µM	14.6µM
COc1ccc(Nc2nnc(-c3ccc(C)c(S(N)(=O)=O)c3)c3ccccc23)cc1	-	-	18µM	18µM	-
CN(C)S(=O)(=O)n1cc(/C=C(\NC(=O)c2ccccc2F)C(=O)N2CCCCC2)c2ccccc21	0	0	0	?	0
CC(C)CC(=O)NC(NC(=S)Nc1cccc2cccnc12)C(Cl)(Cl)Cl (stereo not drawn)	0	?	8.2µM	8.2µM	?
Cc1onc(-c2ccccc2)c1C(=O)N(Cc1ccccc1)C(C)C	0	0	?	26µM	?
COc1ccc(N(CC(=O)Nc2cc(C)ccc2C)S(=O)(=O)c2ccccc2[N+](=O)[O-])c(OC)c1	0	0	?	12µM	0
O=C(Nc1nc2cc3c(cc2s1)OCO3)c1ccco1	0	?	?	?	?
C=CCNC(=S)N1CCC(C(=O)c2ccc(Cl)cc2)CC1	0	0	16µM	?	0
CN1CCN(S(=O)(=O)c2cccc(C(=O)NCCOc3ccccc3F)c2)CC1	0	0	0	0	0

Bioassay records (PubChem)
